# Assay outcomes (PubChem BioAssay)
# Lassa entry inh – inhibitors of Lassa virus binding or cell entry | Lassa virus pseudotype entry inhibition, cell reporter | 1.2% of 300,000 active | Potency, µM (highest dose often 37.9 µM), without a hit: top-dose activity change, negative = inhibition, most hits filed as inhibitors | AID 540256; calls by dose curve; tested in HEK293 cells; note: potency is the fitted concentration of half-maximal effect; % is set by controls: 0 for no effect and ±100 for the full control effect; nearly all actives have a fitted effect of over 50% in size
# HCMV inh – human cytomegalovirus inhibition. 4.5% of 410,000 active. AID 1259415. activity change, negative = inhibition, % at 57.5 µM. HFF cells, HCMV-luciferase reporter, 72 h; hits give low values; in the data active = activity change below about -60%; inconclusive = no clear call, values can overlap the other calls; inactive = above about -39%; note: % is set by controls: 0 for no effect and ±100 for the full control effect
#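 Two-dose cell screen: HFF monolayers treated with compounds and infected with luciferase-expressing HCMV at 1 PFU/cell, 72 h at 37C, then lysed for luciferase measurement.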
# Marburg entry inh – Marburg virus entry inhibition. 1.8% of 300,000 active. AID 540276. Marburg virus pseudotyped entry inhibition, cell reporter. Potency, µM (series often up to 37.8 µM), without a hit: at the highest dose activity change, negative = inhibition, usual class: inhibitors; calls by dose curve; tested in HEK293 cells; note: potency is the fitted concentration of half-maximal effect; % is set by controls: 0 for no effect and ±100 for the full control effect
# FMDV antiviral – blocks foot and mouth disease virus. FMDV antiviral cell-based qHTS. Potency, µM (highest dose often 57.9 µM), for inactives: top-dose activity change, negative = inhibition, most hits filed as inhibitors. 1.2% of 410,000 active. AID 1159524; calls by dose curve; tested in HEK293T cells; note: read-out not given here; potency is the fitted concentration of half-maximal effect; % is set by controls: 0 for no effect and ±100 for the full control effect; nearly all actives have a fitted effect of over 45% in size
# SARS PLpro yeast-1 – blocks SARS-CoV papain-like protease in a yeast assay; AID 485353; S. cerevisiae expressing SARS-CoV PLpro, growth rescue; Potency, µM (titrated, usually from 32.9 µM), inactives show at the top dose activity, positive = growth rescue, usual class: activators; 0.19% of 330,000 active; calls by dose curve; note: potency is the fitted concentration of half-maximal effect; 0% is about no effect; nearly all actives have a fitted effect of over 55% in size
# HCV inh – HCV inhibition; Huh7.5.1 HCVcc-Cre infection, luciferase reporter, 44 h; Potency, µM (highest dose often 41.8 µM), for the others: top-dose activity change, negative = inhibition, usual class: inhibitors; 3.4% of 340,000 active; active = well fitted inhibition curve with a large enough effect; inconclusive = small, poorly fitted or top-dose-only effect, or another doubt; inactive = no such curve, though single readings can be large or run the other way; note: potency is the fitted concentration of half-maximal effect; % is set by controls: 0 for no effect and ±100 for the full control effect
#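 Seed cells (1,000/well) for 4 h; treat with compound and infect with HCVcc-Cre, moi about 0.5. Incubate 44 h, then detect luciferase activity.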
# SARS PLpro yeast-2 – Inhibits SARS-CoV PLP in yeast, hit validation; shares compounds with SARS PLpro yeast-1; yeast expressing SARS-CoV PLpro, growth phenotype rescue; calls only; 19% of 1,000 active; AID 652038; call rule not given here
# Numbers without * were called inactive; i = inactive; ? = inconclusive; · = no result given; + = active, no number; [ ] = dose if it differs, or a comment. Rows were chosen to be rich in hits. Some 8% of all compounds tested hit in one or more screens of this group.
SMILES,Lassa entry inh,HCMV inh,Marburg entry inh,FMDV antiviral,SARS PLpro yeast-1,HCV inh,SARS PLpro yeast-2
Nc1nonc1-c1nc2ccccc2n1CC(=O)Nc1ccccc1,-12%,19,?,-2%,0%,?,·
O=C(N/N=C/c1c(O)n(Cc2ccc(F)cc2)c(=O)[nH]c1=O)c1ccccc1O,-2%,63,-24%,17%,11µM*,-3%,i
COc1cc(CNc2ccc3[nH]c(=O)[nH]c3c2)ccc1OCc1ccccc1F,-10%[46.1 µM],?,?,-15%,-1%,?,·
COc1ccc(NC(=O)CSc2cn(CCNC(=O)c3ccc(OC)cc3)c3ccccc23)cc1,?,-6,?,-24%,·,·,·
CCCCN(C(=O)CSc1nnc(-c2ccc(OC)cc2)n1CC)c1c(N)n(Cc2ccccc2)c(=O)[nH]c1=O,?,-3,19%[46.1 µM],21%,?,?,i
CO[C@@H]1c2cc(F)ccc2C(=CCCOC(=O)CC=Cc2ccccc2)[C@H]1C,·,·,-24%[14.2 µM],·,·,·,·
O=C(COC(=O)c1cccnc1Cl)NC1CCCCCC1,-2%[46.1 µM],-22,-10%[46.1 µM],21%,3.2µM*,-1%,i
CCc1ccc(S(=O)(=O)c2nnn3c2nc(N(CC)Cc2ccccc2)c2cc(Cl)ccc23)cc1,·,21,-3%[46.1 µM],0%,·,·,·
Cn1c(N)c(C(=O)COC(=O)c2cccc(S(=O)(=O)N3CCCCC3)c2)c(=O)n(C)c1=O,4%,-37,?,-12%,-16%,3%,·
COc1ccc(CCn2c(O)c(/C=N/N3CCCCC3)c(=O)[nH]c2=O)cc1OC,?,-9,13%,?,-5%,4%,·
COC(=O)c1cc(OC)c(OC)cc1NCC(=O)Nc1ccc(C)cc1,6%,-8,6%,-7%,4.5µM*,2%,i
COc1ccc(-c2cn3c(C)c(C(=O)N4CCN(c5ccc(F)cc5)CC4)sc3n2)cc1,·,36,-1%,6%,3%,-7%,·
COc1ccc(OC)c(C2C=C(C34CC5CC(CC(C5)C3)C4)NC(=S)N2)c1 (centres undefined),?,?,7.1µM*,-1%,?,2.5µM*,+
COc1cccc(NC(=O)COC(=O)c2ccccc2F)c1,-3%,?,2%,7%,-3%,13%,·
O=C(CCCN1C(=O)/C(=C/c2ccccc2Cl)SC1=S)NNC(=O)c1ccncc1,?,?,?,0%,-1%,-20%,·
N#CCCn1c(=O)c(-c2ccccc2)nc2cnc(OCc3ccccc3)nc21,·,·,·,-21%,·,·,·
COC(=O)Sc1nc(N2CCOCC2)c2c(c1C#N)CC(C)(C)OC2,0%,45,-15%,-15%,10µM*,-18%,+
COc1cccc(NC(=O)COC(=O)CNS(=O)(=O)c2c(F)cccc2F)c1,14%,18,?,3%,?,20%,i
CCc1ccccc1N(C)C(=O)c1cc2c(Cl)nc3ccc(C)cc3c2s1,24%[46.1 µM],-10,-3%[46.1 µM],?,·,·,·
Cn1c(CN2CCCC2)nc2cc(NC(=O)c3cccs3)ccc21,7%,36,?,29%,-3%,-15%,·
CCC(C)C(=O)Nc1nccs1 (centres undefined),9%,-10,-1%[46.1 µM],-18%,10µM*,1%,i
COc1ccc2c(c1)OC[C@H]1[C@H]2N2C(=O)CN(Cc3ccc(C)cc3)C(=O)[C@@]2(C)[C@H]1c1ccccc1,·,-12,·,-14%,11µM*,11µM*,i
Oc1cccc(Nc2nc(NCC3CCCO3)c3ccccc3n2)c1 (centres undefined),-24%,·,?,0%,-1%,?,·
C=CCN(c1ccccc1)S(=O)(=O)c1ccc2c(c1)NC(=O)C(C)S2 (centres undefined),·,3,·,-25%,32%,-22%,·
CCc1cc(C(=O)NCc2c(C)ncc3c2CCN(C(=O)C2=CCCC2)C3)no1,·,·,·,-7%,·,·,·
SMILES,Lassa entry inh,HCMV inh,Marburg entry inh,FMDV antiviral,SARS PLpro yeast-1,HCV inh,SARS PLpro yeast-2
CN1CCN(c2ccc([N+](=O)[O-])cc2C(=O)N2CCOCC2)CC1,1%,26,12%[46.1 µM],7%,5%,20%,·
Cc1cccc(-c2nc3nc(C)cc(NC(C)c4ccccc4)n3n2)c1 (centres undefined),0%[46.1 µM],-15,·,-19%,·,·,·
CC(C)c1ccc(CN2C(=O)C(n3cccc3)c3cccc(F)c32)cc1 (centres undefined),·,-31,·,·,·,·,·
COc1ccc(NC(=O)N2c3ccc(OC)cc3[C@@H](NC(=O)c3ccc(C)s3)[C@H](C)[C@H]2c2ccccc2)cc1,·,2,·,·,·,·,·
CCN1C(=NCc2ccccc2)N[C@@H](c2ccccc2)[C@H](C(=O)OC)[C@H]1C,·,-37,-16%[14.2 µM],-13%,?,16%,i
Cc1ccc(CNC(=O)NC2COc3ccccc3C2)cc1 (centres undefined),-17%[46.1 µM],18,·,-10%,·,·,·
CC(C)CN1CN(Cc2ccccc2)CNC1=S,?,?,3%,-4%,13µM*,7%,+
NC(=S)N/N=C/c1ccc2ccccc2c1,8%,-25,?,6%,5.6µM*,-16%,+
CCOC(=O)C1=C(CNCc2ccc(C)cc2)NC(=O)NC1c1cc(C)ccc1C (centres undefined),1%,-7,-27%,?,?,3%,i
Cc1ccc(-c2nc3ccccc3c(=O)n2-c2cc(C)ccn2)cc1,-45%[14.3 µM],-24,21%,24%,4µM*,·,i
C/C=C/c1ccc(OCCCNC(C)CC)c(OC)c1 (centres undefined),3%,-10,?,-8%,22µM*,-17%,i
CC(=NC(C)C)C1=C(O)CCC1=O,-12%,?,18%,0%,?,6%,i
O=C(CN1Cc2ccccc2OC(c2ccccc2F)C1)NC(c1ccccn1)C(F)(F)F (centres undefined),·,·,·,-18%,·,·,·
C/C(=C\C(=O)c1ccc(C)o1)Nc1ccc2c(c1)OCO2,23%,8,-6%,44%,?,11%,i
O=C(N/N=C/c1cc(Cl)ccc1O)c1ccc(Br)cc1,10µM*,-102*,?,6%,?,3.2µM*,i
Cc1cccc(C)c1NC(=O)Cn1c(=O)c(N2CCCCC2)c(N)n(C)c1=O,0%[46.1 µM],21,-2%[46.1 µM],-2%,11µM*,-2%,i
Cc1nc(N2CCCCC2C)c2c(C)c(C(=O)Nc3cccc(C(F)(F)F)c3)sc2n1 (centres undefined),-2%,-29,?,?,-2%,?,·
C#CCNC(=O)C[C@@H]1C[C@@]2(C(=O)OC)CC(C)(C)CC=C2N(Cc2ccco2)C1=O,·,4,·,14%,·,·,·
CNC(=O)N(C1=NCCCCC1)c1ccc(Br)cc1,3%,35,3%,-15%,·,9%,i
COCc1cc(N2CCN(c3ccccc3F)CC2)nc(-c2ccccc2)n1,-2%,-17,15%[46.1 µM],-11%,-8%,?,·
COc1ccc(Cc2nnc(N/N=C/c3ccc(O)cc3O)[nH]c2=O)cc1OC,-6%,10,?,-10%,6.3µM*,?,i
Cc1ccc(C2CC(c3ccc(NS(C)(=O)=O)cc3)=NN2C(=O)c2ccco2)cc1 (centres undefined),?,-13,-20%,-11%,10%,-14%,·
